According to the supplement of paper PMC3545927:
Some of the results follow. The true hit rate is not given.

Target: furin, P09958
Test: furin cleavage Z-score vs untreated control; higher = more cleavage, active = 3.5 or more, inactive = 1 or less, 8 variable residues between constant flanks
Outline: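 Reactions of 0.01 ml ran for 7.5, 15 or 30 min in 50 mM HEPES pH 7.5 with CaCl2 and NaCl, at 1:10 enzyme:substrate. In them, purified furin acted on bead-held 8-mer peptides fused to a cDNA oligonucleotide. The cleavage Z-score was obtained by lowess-adjusting log sequencing counts of released DNA against furin-free reactions and scaling by median absolute deviation.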

Sequence of furin, P09958 (P09958 whole entry): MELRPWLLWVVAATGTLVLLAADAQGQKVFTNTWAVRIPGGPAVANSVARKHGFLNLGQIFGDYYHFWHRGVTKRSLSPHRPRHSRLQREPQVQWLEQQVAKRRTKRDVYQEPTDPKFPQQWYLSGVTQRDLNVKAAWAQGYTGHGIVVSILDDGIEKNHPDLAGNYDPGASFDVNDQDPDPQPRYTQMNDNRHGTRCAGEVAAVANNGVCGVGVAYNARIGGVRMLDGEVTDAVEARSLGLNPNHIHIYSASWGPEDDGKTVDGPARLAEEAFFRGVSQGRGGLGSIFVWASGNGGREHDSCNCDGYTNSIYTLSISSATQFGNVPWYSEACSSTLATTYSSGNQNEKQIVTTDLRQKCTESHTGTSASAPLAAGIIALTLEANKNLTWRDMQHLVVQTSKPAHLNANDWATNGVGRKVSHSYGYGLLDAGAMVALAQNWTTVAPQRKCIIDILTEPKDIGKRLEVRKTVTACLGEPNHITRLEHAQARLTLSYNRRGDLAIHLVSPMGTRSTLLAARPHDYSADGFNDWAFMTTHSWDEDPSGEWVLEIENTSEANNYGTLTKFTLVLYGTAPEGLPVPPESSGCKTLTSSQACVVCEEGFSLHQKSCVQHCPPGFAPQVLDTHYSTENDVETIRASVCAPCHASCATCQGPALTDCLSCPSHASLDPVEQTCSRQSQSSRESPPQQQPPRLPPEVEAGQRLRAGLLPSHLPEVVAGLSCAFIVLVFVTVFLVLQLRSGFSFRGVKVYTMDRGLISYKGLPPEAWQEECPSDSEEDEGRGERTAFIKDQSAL

| Sequence | furin cleavage Z-score (7.5 min) | furin cleavage Z-score (15 min) | furin cleavage Z-score (30 min) |
| --- | --- | --- | --- |
| CAEVPCHEPSAGNASASA [HC2372] | -0.836 (inactive) | 1.11 | -0.669 (inactive) |
| CAGAPPCVIGAGNASASA [HC443] | 1.73 | -1.15 (inactive) | -0.113 (inactive) |
| CALAGTHGLVAGNASASA [HC540] | 0.465 (inactive) | 1.56 | 0.729 (inactive) |
| CATDRSGAPTAGNASASA [HC420] | -0.957 (inactive) | -0.534 (inactive) | 0.262 (inactive) |
| CANVSVAHDGAGNASASA [HC1555] | 0.322 (inactive) | -0.558 (inactive) | 0.0108 (inactive) |
| CAALENLVILAGNASASA [HC534] | -0.644 (inactive) | -1.06 (inactive) | -0.181 (inactive) |
| CARIKRMVFKAGNASASA [FS-1722] | 5.13 (active) | 5.7 (active) | 8.11 (active) |
| CARIKKSKMIAGNASASA [FS-2260] | -0.171 (inactive) | 1.16 | -0.504 (inactive) |
| CARSLRSEFKAGNASASA [FS-3209] | -0.188 (inactive) | -0.988 (inactive) | 0.991 (inactive) |
| CARAKKIFGWAGNASASA [FS-1680] | 1.69 | 0.732 (inactive) | 0.406 (inactive) |
| CARIKRAEGWAGNASASA [FS-2149] | 6.5 (active) | 7.28 (active) | 7.15 (active) |
| CARIKRAGGFAGNASASA [FS-2261] | 6.34 (active) | 8.63 (active) | 7.18 (active) |
| CAREKRGNGWAGNASASA [FS-2254] | -0.781 (inactive) | 0.97 (inactive) | 2.15 |
| CARGARVVFKAGNASASA [FS-2930] | -2.06 (inactive) | -1.04 (inactive) | -0.554 (inactive) |
| CARFWRSTGFAGNASASA [FS-2669] | 0.601 (inactive) | 1.09 | 0.345 (inactive) |
| CADNMEECSQAGNASASA [HC1821] | -1.18 (inactive) | -0.208 (inactive) | -1.08 (inactive) |
| CALAVAVEPVAGNASASA [HC644] | 0.342 (inactive) | -1.7 (inactive) | -0.692 (inactive) |
| CAANLLWRQEAGNASASA [HC1275] | 1.65 | 1.09 | 0.698 (inactive) |
| CARAKRGNIHAGNASASA [FS-2250] | 0.0194 (inactive) | 0.245 (inactive) | 1.46 |
| CARAKRAVSHAGNASASA [FS-2544] | 7.56 (active) | 8.33 (active) | 7.62 (active) |
| CADIYHSVSHAGNASASA [HC1650] | -2.02 (inactive) | -1.09 (inactive) | -0.935 (inactive) |
| CARNKRNSKMAGNASASA [FU4] | 5.8 (active) | 8.1 (active) | 7.99 (active) |
| CARAKRSPKHAGNASASA [FS-2639] | 5.3 (active) | 6.19 (active) | 6.5 (active) |
| CARNKRQSKSAGNASASA [FS-3009] | 3.6 (active) | 6.73 (active) | 6.06 (active) |

| Sequence | furin cleavage Z-score (7.5 min) | furin cleavage Z-score (15 min) | furin cleavage Z-score (30 min) |
| --- | --- | --- | --- |
| CARNKRLSISAGNASASA [FS-3007] | 0.116 (inactive) | -1.14 (inactive) | 0.746 (inactive) |
| CARAPRSVGGAGNASASA [FS-1886] | -0.25 (inactive) | 0.302 (inactive) | 0.769 (inactive) |
| CARNKRIWASAGNASASA [FS-2728] | 0.843 (inactive) | 1.63 | -0.176 (inactive) |
| CARNKRNSKMAGNASASA [FS-2397] | 6.32 (active) | 8.34 (active) | 7.25 (active) |
| CANVCCSMSYAGNASASA [HC2001] | 0.0522 (inactive) | 1.55 | 1.28 |
| CAMHLQGPEDAGNASASA [NG10] | 0.395 (inactive) | -0.679 (inactive) | -0.939 (inactive) |
| CALAAKLVALAGNASASA [HC862] | 1.87 | -0.745 (inactive) | 0.749 (inactive) |
| CAPVVHGCPLAGNASASA [HC1315] | -0.719 (inactive) | -0.657 (inactive) | -0.124 (inactive) |
| CAVCGAPPCVAGNASASA [HC442] | 1.21 | 0.519 (inactive) | 0.314 (inactive) |
| CAEVVTKTWVAGNASASA [HC151] | -0.0944 (inactive) | 0.88 (inactive) | -0.37 (inactive) |
| CAEVAASCGGAGNASASA [HC567] | -0.691 (inactive) | -0.994 (inactive) | -0.368 (inactive) |
| CAHRFAPPCKAGNASASA [HC1226] | -2.1 (inactive) | -0.755 (inactive) | 0.739 (inactive) |
| CARAKRSSKMAGNASASA [FS-3181] | 5.7 (active) | 7.55 (active) | 8.74 (active) |
| CARAKRSVHFAGNASASA [FS-2640] | -0.56 (inactive) | -0.574 (inactive) | 1.29 |
| CARAKKGLGMAGNASASA [FS-2128] | 1.05 | 0.216 (inactive) | 0.932 (inactive) |
| CATTPCSGMWAGNASASA [HC1906] | 0.488 (inactive) | 0.804 (inactive) | -1.44 (inactive) |
| CAHPVTKYIMAGNASASA [HC980] | -1.79 (inactive) | 0.202 (inactive) | -0.88 (inactive) |
| CAPAKRPKRKAGNASASA [FS-1470] | 11.2 (active) | 12 (active) | 9.89 (active) |
| CAPRPISYLKAGNASASA [HC738] | 0.812 (inactive) | 1.42 | 0.555 (inactive) |
| CAKAEREKRKAGNASASA [FS-807] | 0.64 (inactive) | 0.758 (inactive) | 1.86 |
| CAPTARPKRKAGNASASA [FS-913] | 4.97 (active) | 4.54 (active) | 4.32 (active) |
| CAAFRRGVTKAGNASASA [FS-1876] | -0.242 (inactive) | -0.144 (inactive) | -1.52 (inactive) |
| CAPAQRTKRKAGNASASA [FS-836] | 10.3 (active) | 11.5 (active) | 9.82 (active) |
